TWEAK Fn14 block: inhibitors of TWEAK-Fn14 signaling, primary screen, luciferase reporter cells, uHTS. TWEAK-stimulated Fn14 reporter cells, luciferase luminescence, 8 h. inhibition, % at 10 µM. 2% of 360,000 active. AID 1159606, 2016; in the data active means inhibition above about 50%
Peg3 promoter: Peg3 promoter-driven luciferase inhibitors, primary screen, cell-based, HeLa, luciferase luminescence; inhibition, % at 20 µM; AID 588405, 2011; HeLa PEG-Prom luciferase reporter, overnight; 1.7% of 360,000 active;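 active means inhibition of at least 50% at 20 µM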
KKLEB cytotox: cytotoxicity in KKLEB CF airway cells, primary screen, cytotoxicity control for CF NF-kB inhibitor project, cell-based, uHTS, fluorescence assay plates. 0.36% of 360,000 active. AID 602141, 2011. activity change (cytotoxicity), % at 5 µM. KKLEB CF airway cells viability, ATPlite luminescence, overnight; hits give low values; cells stimulated with P. aeruginosa culture filtrate;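 active means corrected activity change at or below -50% at 5 µM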
CF NFkB block: inhibitors of PAF-induced NF-kB signaling, primary screen, cell-based, GFP fluorescence, uHTS. KKLEB NF-kB-GFP reporter, GFP fluorescence overnight. inhibition, % at 5 µM. 0.86% of 360,000 active. AID 588850, 2011;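 active means at least 50% inhibition at 5 µM, scaled per plate between neutral and stimulator controls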;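 further: PAF is a Pseudomonas aeruginosa culture filtrate used as stimulus; plate controls were PAF-stimulated DMSO wells for no effect and unstimulated DMSO wells for full effect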
HIF-2a block: HIF-2a reporter inhibitors, primary screen, luminescence, 786-0 RCC cells; 786-0 RCC cells HIF-2a reporter, luciferase luminescence, overnight; inhibition, % at 18.8 µM; 0.72% of 360,000 active;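 active means inhibition of the luminescence signal of 40% or more relative to plate controls, in a single-dose primary screen at 18.75 µM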
TROY NFkB inh: inhibitors of TROY-driven NF-kB signaling, primary screen, Q293 LMP1-TROYcd cells, NF-kB luciferase, uHTS. Q293 LMP1-TROYcd NF-kB luciferase reporter, 4 h. inhibition, % at 10 µM. 0.98% of 360,000 active;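 active means compounds whose plate-normalised and pattern-corrected inhibition of the luciferase reporter signal at the single screening dose is 50% or more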
Numbers without * were called inactive. Sampled rows, rich in hits. Any-hit rate of the full collection: about 3.9%.

SMILES	TWEAK Fn14 block	Peg3 promoter	KKLEB cytotox	CF NFkB block	HIF-2a block	TROY NFkB inh
O=C(c1cccc(Cl)c1)N1CCC(=O)N(C(COCc2ccccc2)Cc2ccccc2)CC1 (configuration not stated)	12.2	0.4	-31.6	3.2	1.7	17.2
CCN(CC)C(=O)CSc1ncnc2c1cnn2Cc1ccccc1	11.8	9.7	5.2	5.5	1.3	5.5
Cc1ccc(-c2cn(-c3ccccc3)c(=S)[nH]2)cc1C	67.9*	-111.8	-23.0	-1.3	-136.9	49.9
COCCNC(=O)C1(C)CCCN(C(=O)c2c(F)ccc(C)c2F)C1 (configuration not stated)	-3.3	13.8	5.2	18.1	6.8	-3.5
COc1cccc(C(=O)Nc2nnc(S(=O)(=O)N(C)Cc3ccccc3)s2)c1	-12.7	54.6*	-0.4	20.3	6.5	41.9
COc1cccc(/C=N/NC(=O)c2ccccc2)c1OS(=O)(=O)c1ccccc1	76.4*	-10.5	0.1	-3.9	-0.3	-28.9
CC(=O)CSc1nc2cc3c(cc2cc1C#N)OCCO3	84.5*	-92.5	9.5	-90.8	-173.6	39.7
CCc1ccc(C2=NN(CCC(=O)NC(C)c3ccc4c(c3)OCCO4)C(=O)CC2)cc1 (configuration not stated)	-6.2	0.6	4.0	6.8	17.7	5.9
COc1cc(OC)c(N(C)S(=O)(=O)c2cccc(C(=O)OCC(=O)c3c[nH]c4ccccc34)c2)cc1Cl	96.1*	39.3	-23.4	15.4	23.2	44.8
O=C1NC(c2ccncc2)C(C(=O)c2cccs2)C(O)(C(F)(F)F)N1 (configuration not stated)	-0.7	-11.2	3.0	3.4	9.8	17.7
COc1ccccc1NCCC#N	-9.9	16.3	-0.9	13.0	17.2	-3.3
O=C(Cc1cccc2ccccc12)Nc1ccc(OC(F)F)c(Cl)c1	-43.5	-7.7	-2.6	23.6	-11.9	-6.0
COc1coc(C(O)CN)cc1=O (configuration not stated)	-10.0	1.8	-1.6	11.2	-2.1	-3.7
O=C(NC(=S)N1CCCCC1c1cccnc1)c1ccc(F)cc1 (configuration not stated)	5.5	-21.1	11.8	-4.5	-7.8	73.4*
CCN(CC)S(=O)(=O)c1ccc(/C=C/C(=O)Nc2ccc(F)c(F)c2F)cc1	39.1	-40.6	1.5	9.4	-56.6	6.7
COc1cc(/C=N/Nc2nc(-c3ccc(S(=O)(=O)N(C)C)cc3)cs2)ccc1O	81.3*	7.7	9.3	-3.7	-18.6	11.7
Cc1ccc2c(c1)c1c(n2CC(O)CNC2CCCCC2)CCCC1 (configuration not stated)	-5.3	101.5*	1.0	15.3	-12.5	-6.8
Cc1ccccc1OCCNc1cc(N2CC(C)NC(C)C2)ccc1[N+](=O)[O-] (configuration not stated)	-31.0	80.5*	-2.3	16.5	-15.9	-20.0
COc1ccccc1CNc1nc(NCc2ccccc2OC)c2sccc2n1	41.6	58.3*	-11.1	7.2	16.9	56.9*
Cc1ccccc1NC(=O)COc1ccc(S(=O)(=O)N2CCCC2)cc1C	-39.4	16.6	-2.1	10.2	11.6	-6.4
CC(C)CC(NC(=O)OC(C)(C)C)C(=O)NC(C(=O)NC(C)C(N)=O)C(C)C (configuration not stated)	3.8	9.3	-24.1	2.6	1.4	12.6
CCOc1ccccc1NC(=S)N1CCCc2ccccc21	52.6*	-31.8	-6.0	-8.6	-12.1	53.6*
Fc1ccc2cnc(CCO[C@H]3CCCCO3)cc2c1	66.8*	-122.6	7.4	-14.6	-71.0	8.6
C=CCSC1=C(C#N)C(c2ccccc2OCC)C(C#N)C(=O)N1 (configuration not stated)	-12.6	-1.3	-5.3	1.5	10.8	-19.7
O=C(NCc1ccc2c(c1)OCO2)c1ccc(Cl)nc1	8.1	6.9	-0.7	-8.8	-0.5	-13.7
SMILES	TWEAK Fn14 block	Peg3 promoter	KKLEB cytotox	CF NFkB block	HIF-2a block	TROY NFkB inh
COc1ccc(/C=C/C(=O)NC2CCS(=O)(=O)C2)cc1 (configuration not stated)	-7.5	-17.7	4.3	-12.6	1.9	-2.2
N=C1/C(=C/c2cccn2Cc2ccc(Cl)cc2)C(=O)N=C2SC=CN12	-17.7	24.0	-50.3*	34.4	-6.4	-16.9
Oc1c(N=Nc2nn[nH]n2)ccc2ccccc12	52.1*	-28.4	-7.5	14.5	-45.0	24.4
O=C(O)c1ccc(NS(=O)(=O)c2ccc3c(c2)C(=O)c2ccccc2C3=O)cc1	8.4	-2.6	3.7	3.8	9.1	-5.1
Cc1cc2c(s1)Nc1ccccc1N=C2N1CCN(C)CC1	3.5	-11.4	22.1	3.2	4.9	-5.1
CCO[C@@H]1OC(C(=O)N2CCOCC2)=C[C@H](C(C)(C)C)[C@H]1CCCO	-4.4	1.0	2.4	1.0	4.0	15.0
CC(=O)Nc1ccc(C(=O)N/N=C/c2cc(Br)cc(Br)c2O)cc1	-11.8	27.3	-9.8	27.5	-1.2	25.1
CCOC(=O)c1sc(NC(=O)CSc2nc3c(c(=O)n2-c2ccc(C)cc2)SCC3)c(C(=O)OCC)c1C	-33.1	-1.0	-60.0*	30.4	1.2	-1.8
COc1ccc(NS(=O)(=O)c2ccc(-c3coc(C)n3)cc2)c(OC)c1	-3.6	13.2	-14.6	0.4	20.4	13.3
CCC(c1nnnn1-c1c(C)cccc1C)N1CCN(C/C=C/c2ccccc2)CC1 (configuration not stated)	-3.3	21.4	-16.9	21.9	-23.0	17.9
CC(=O)C1=C(O)C(=O)N(CCCCCC(=O)O)C1c1ccc(N(C)C)cc1 (configuration not stated)	15.2	10.8	7.5	1.9	11.2	-0.1
CCOC(=O)C1(C)CCCN(C(=O)c2ccc3c(c2)OCO3)C1 (configuration not stated)	15.4	5.8	0.7	-32.8	11.6	1.8
CC(=O)OCCNc1cc(SC(C)C)c2nonc2c1[N+](=O)[O-]	20.3	16.1	1.2	-15.6	-1.8	8.9
C/C=C(\C)C(=O)OC1CC(C)(C)C[C@H]2C3=CC[C@@H]4[C@@]5(C)CCC(O[C@@H]6O[C@@H](C(=O)O)[C@@H](O)C(O[C@@H]7OC[C@H](O)[C@@H](O)[C@@H]7O[C@@H]7OC(CO)C(O)[C@@H](O)[C@@H]7O)C6O[C@@H]6OC(CO)C(O)C(O)C6O)[C@@](C)(CO)[C@@H]5CC[C@]4(C)[C@]3(C)CC(O)[C@@]12CO (some centres not stated)	1.5	59.5*	0.2	7.3	6.1	-13.2
C=CC(=O)N=c1sc2ccccc2n1-c1ccccc1	23.4	97.7*	-33.3	56.8*	-37.6	37.9
CCN1CCN(C(=O)CN2C(=O)c3ccccc3S2(=O)=O)CC1	28.1	-114.0	3.4	-18.0	-123.9	61.7*
Cc1nnnn1/C(=C\c1ccccc1)C(=O)OCC(=O)NC(C)(C)C	50.1*	-22.2	-10.5	11.4	25.0	21.2
COc1cccc2c1C(=O)C=C(C)C2=O	8.9	15.5	6.2	57.7*	9.4	31.3

Source: PubChem BioAssay (Sanford-Burnham Center for Chemical Genomics)
